This note sets out measurements from PubChem BioAssay (EPA / NIEHS).

Assay [1] in a line: TOX21_p53_BLA_p2_viability: Viability Assessment in the Tox21 HCT-116 p53 Agonism Beta-lactamase Assay, Phase 2 (AID 2283591).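 Also: compound exposure lasted 16 h at 37 °C; actives lower the ATP signal meaning cytotoxicity.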 The method, boiled down: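 HCT-116 p53-bla cells (4000/well) rested 5 h at 37C, then received compounds in DMSO (217-fold dilution) for 16 h at 37C, 5% CO2. After the CCF4 read, CellTiter-Glo was added; ATP luminescence was read after 30 min at room temperature.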

The nature of assay [2]: TOX21_p53_BLA_p3_viability: Viability Assessment in the Tox21 HCT-116 p53 Agonism Beta-lactamase Assay, Phase 3 (AID 2283593).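 Also: cells exposed to compound for 16 h before reading.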 Put shortly:
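HCT-116 cells (4000/well) rested 5 h at 37C, then got DMSO compounds by pin tool (217-fold dilution) for 16 h at 37C, 5% CO2. After the bla read, CellTiter-Glo was added and luminescence read at 30 min, room temperature.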

Assay [3] addresses Cellular tumor antigen p53 (Homo sapiens) (UniProt P04637). The assay can be described thus: TOX21_p53_BLA_p5_ratio: Tox21 HCT-116 p53 Agonism Beta-lactamase Assay, Ratio, Phase 5 (AID 2283599). The method, boiled down: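 HCT-116 cells carrying a p53-inducible beta-lactamase reporter were seeded at 4000 cells/well and dosed after 5 h with compound in DMSO (217-fold dilution). After 16 h at 37C, CCF4-AM substrate was added for 2 h, and the 460/530 nm emission ratio was scored as gain-of-signal versus DMSO.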

Assay [4] in a line: TOX21_p53_BLA_p5_viability: Viability Assessment in the Tox21 HCT-116 p53 Agonism Beta-lactamase Assay, Phase 5 (AID 2283600). The method, boiled down:
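Compounds, pinned from DMSO at 217-fold dilution, were left on the cells for 16 h. The viability endpoint was ATP content measured by CellTiter-Glo luminescence, where falling signal reflects cytotoxicity.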

Assay [5] is described as follows: TOX21_p53_BLA_p4_viability: Viability Assessment in the Tox21 HCT-116 p53 Agonism Beta-lactamase Assay, Phase 4 (AID 2283597).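 Also: hits lower the luminescence signal meaning cytotoxicity.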 Put shortly: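 We seeded HCT116 p53 reporter cells at 4000/well and waited 5 h. We then added compounds in DMSO at a 217-fold dilution and incubated for 16 h. Viability was read as CellTiter-Glo luminescence after 30 min at RT.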
Assay [6] addresses Cellular tumor antigen p53 (Homo sapiens) (UniProt P04637). Briefly: TOX21_p53_BLA_p4_ratio: Tox21 HCT-116 p53 Agonism Beta-lactamase Assay, Ratio, Phase 4 (AID 2283601). The method, boiled down:
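HCT116 cells carrying an inducible beta-lactamase reporter were plated at 4000 cells/well, rested 5 h, then exposed to compounds in DMSO (217-fold dilution) for 16 h at 37C. CCF4-AM substrate was loaded 2 h at room temperature; 460/530 nm emission ratio scored gain-of-signal versus DMSO.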

“And” between values parts separate entries of the source, which are not always exact repeats. Equal values may be shown once. Results filed as inconclusive are left out. The source made the active and inactive calls. The calls were made as follows: active = hit-call score of the fitted dose curve at least 0.9, where 1 is the maximum; inconclusive = response in the unintended direction; inactive = score below 0.9.

Chain of Cellular tumor antigen p53 (Homo sapiens) (P04637 whole entry, looked up): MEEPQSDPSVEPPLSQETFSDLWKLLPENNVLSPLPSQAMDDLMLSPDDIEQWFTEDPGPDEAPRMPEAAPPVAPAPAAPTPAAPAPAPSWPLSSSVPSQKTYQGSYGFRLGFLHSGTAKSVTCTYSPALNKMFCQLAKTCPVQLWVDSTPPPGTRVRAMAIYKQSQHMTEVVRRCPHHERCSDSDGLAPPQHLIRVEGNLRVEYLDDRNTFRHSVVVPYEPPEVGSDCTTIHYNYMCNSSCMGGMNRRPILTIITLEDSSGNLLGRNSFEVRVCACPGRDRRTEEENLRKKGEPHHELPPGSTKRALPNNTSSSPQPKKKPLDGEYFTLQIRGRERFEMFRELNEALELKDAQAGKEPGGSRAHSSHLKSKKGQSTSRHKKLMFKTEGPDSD

Consider `O=[N+]([O-])c1ccc(Cl)c(Cl)c1Cl`, for which the compound was called inactive in assay [1], in assay [2], in assay [3] and in assay [4].

Turning to `CC=C(CC)C(=O)NC(N)=O`, the call in assay [1], in assay [2], in assay [5], in assay [4] and in assay [6] was inactive.

Usually AC50 stands for the midpoint of the concentration-response curve, whichever way the signal moves. For `CC[n+]1c(-c2ccccc2)c2cc(N)ccc2c2ccc(N)cc21`, the compound was called inactive in assay [1], in assay [2], in assay [5] and in assay [4]. Also, the AC50 in assay [3] was 2.77 µM (active) and 8.85 µM (active) and 4.7 µM (active); in assay [6], 1.93 µM (active) and 9.2 µM (active) and 3.86 µM (active).

Turning to `CC(C)OS(C)(=O)=O`, the compound was called inactive in assay [1], in assay [2] and in assay [3].

In the case of `O=[N+]([O-])[O-].[Tl+]`, the compound was called inactive in assay [1], in assay [2], in assay [5] and in assay [4].
